Assays:
Assay in all cases: DAPPL (digital affinity profiling via proximity ligation, sequencing); 10 mM Tris-HCl pH 7.5, 50 mM NaCl, 1 mM DTT, 4% glycerol, room temperature, 30 min; GST-TFs on glutathione beads, 16-mer random dsDNA library, 0.1% formaldehyde crosslink after washing; high values mean tight binding
FLI1 = target: T1, FLI1 (Homo sapiens, UniProt Q01543 1-452); conditions: protein: recombinant; tags: N-terminal GST; dsDNA, one strand shown
T1 sequence: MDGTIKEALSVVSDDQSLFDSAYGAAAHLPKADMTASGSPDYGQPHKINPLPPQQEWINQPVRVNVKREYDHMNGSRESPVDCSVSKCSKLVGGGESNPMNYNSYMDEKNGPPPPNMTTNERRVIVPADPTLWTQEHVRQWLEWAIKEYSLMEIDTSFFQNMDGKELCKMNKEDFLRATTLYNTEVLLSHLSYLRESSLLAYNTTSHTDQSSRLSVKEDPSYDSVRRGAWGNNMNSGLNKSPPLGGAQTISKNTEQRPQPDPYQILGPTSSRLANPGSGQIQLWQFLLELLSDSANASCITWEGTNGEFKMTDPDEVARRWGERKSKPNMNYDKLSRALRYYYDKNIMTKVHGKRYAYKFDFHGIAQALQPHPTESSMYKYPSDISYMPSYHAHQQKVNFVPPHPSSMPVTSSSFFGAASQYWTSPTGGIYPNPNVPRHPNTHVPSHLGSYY
Method in brief: (§1)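 A tag-only sample was pooled with DNA-barcoded human transcription factors that had been expressed in yeast as GST fusions and captured on glutathione beads. The pools were incubated for 30 min at room temperature with 200 nmole of a random double-stranded 16-mer DNA library in Tris/NaCl/DTT/glycerol buffer, then washed, crosslinked with 0.1% formaldehyde, proximity-ligated (BsaI/T4 ligase, 1 h, 37 °C), PCR-amplified and sequenced on an Illumina NextSeq500. Binding signal is each hexamer's read frequency for a factor divided by its frequency for the tag-only sample.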

ELK1 = target: T2, ELK1 (Homo sapiens, UniProt P19419 1-428); conditions: protein: recombinant; tags: N-terminal GST; dsDNA, one strand shown
T2 sequence: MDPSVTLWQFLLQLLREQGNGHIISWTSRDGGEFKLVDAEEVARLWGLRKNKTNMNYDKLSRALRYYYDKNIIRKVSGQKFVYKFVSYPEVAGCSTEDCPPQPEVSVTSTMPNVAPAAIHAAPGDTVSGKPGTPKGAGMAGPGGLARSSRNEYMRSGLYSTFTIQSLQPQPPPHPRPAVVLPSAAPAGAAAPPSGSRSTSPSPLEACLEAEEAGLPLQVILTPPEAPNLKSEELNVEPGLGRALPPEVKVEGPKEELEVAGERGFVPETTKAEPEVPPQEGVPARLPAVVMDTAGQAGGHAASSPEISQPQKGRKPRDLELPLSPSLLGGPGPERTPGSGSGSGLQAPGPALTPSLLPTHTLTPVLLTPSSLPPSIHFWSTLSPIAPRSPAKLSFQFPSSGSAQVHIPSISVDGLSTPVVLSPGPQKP
Method in brief: as §1

GABPA = target: T3, GABPA (Homo sapiens, UniProt Q06546 1-454); conditions: protein: recombinant; tags: N-terminal GST; dsDNA, one strand shown
T3 sequence: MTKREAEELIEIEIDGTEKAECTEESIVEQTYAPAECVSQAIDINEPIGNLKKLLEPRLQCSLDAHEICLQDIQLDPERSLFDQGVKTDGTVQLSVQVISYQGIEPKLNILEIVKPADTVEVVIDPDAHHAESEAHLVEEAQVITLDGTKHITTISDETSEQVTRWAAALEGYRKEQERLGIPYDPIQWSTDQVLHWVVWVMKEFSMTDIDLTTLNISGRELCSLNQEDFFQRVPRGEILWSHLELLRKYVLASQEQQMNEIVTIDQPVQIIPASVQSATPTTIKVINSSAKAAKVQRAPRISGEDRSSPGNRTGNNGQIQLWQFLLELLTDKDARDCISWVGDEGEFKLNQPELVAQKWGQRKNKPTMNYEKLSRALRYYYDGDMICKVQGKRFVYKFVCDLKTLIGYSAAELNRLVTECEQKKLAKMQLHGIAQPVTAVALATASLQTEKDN
Method in brief: as §1

ERG = target: T4, ERG (Homo sapiens, UniProt P11308 1-479); conditions: protein: recombinant; tags: N-terminal GST; dsDNA, one strand shown
T4 sequence: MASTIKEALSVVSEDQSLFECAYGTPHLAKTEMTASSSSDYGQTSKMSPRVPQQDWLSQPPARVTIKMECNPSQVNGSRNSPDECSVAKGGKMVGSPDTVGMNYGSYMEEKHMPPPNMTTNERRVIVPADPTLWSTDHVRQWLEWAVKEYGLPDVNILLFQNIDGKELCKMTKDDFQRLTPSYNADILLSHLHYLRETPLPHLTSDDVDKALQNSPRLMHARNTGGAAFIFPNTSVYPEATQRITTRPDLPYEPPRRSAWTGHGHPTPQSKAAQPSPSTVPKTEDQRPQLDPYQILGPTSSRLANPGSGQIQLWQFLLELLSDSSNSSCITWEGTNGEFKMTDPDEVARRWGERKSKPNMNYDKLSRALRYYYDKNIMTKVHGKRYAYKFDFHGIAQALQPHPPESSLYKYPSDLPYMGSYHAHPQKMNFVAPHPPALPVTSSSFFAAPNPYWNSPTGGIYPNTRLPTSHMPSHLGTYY
Method in brief: as §1

ELF1 = ELF1 (Homo sapiens, UniProt P32519 1-619); conditions: protein: recombinant; tags: N-terminal GST; dsDNA, one strand shown
Method in brief: as §1

EHF = target: T5, EHF (Homo sapiens, UniProt Q9NZC4 1-300); conditions: protein: recombinant; tags: N-terminal GST; dsDNA, one strand shown
T5 sequence: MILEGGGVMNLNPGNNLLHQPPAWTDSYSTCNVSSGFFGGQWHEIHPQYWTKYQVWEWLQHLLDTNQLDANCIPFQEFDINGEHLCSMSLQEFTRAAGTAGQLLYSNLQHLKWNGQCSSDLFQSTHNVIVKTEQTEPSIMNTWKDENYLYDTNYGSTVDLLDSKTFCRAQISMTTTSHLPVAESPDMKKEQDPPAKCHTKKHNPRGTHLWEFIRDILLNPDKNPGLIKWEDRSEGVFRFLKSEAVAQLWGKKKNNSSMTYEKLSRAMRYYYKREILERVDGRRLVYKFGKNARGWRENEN
Method in brief: as §1

SPI1 = SPI1 (Homo sapiens, UniProt P17947 1-270); conditions: protein: recombinant; tags: N-terminal GST; dsDNA, one strand shown
Method in brief: as §1

SPIB = SPIB (Homo sapiens, UniProt Q01892 1-262); conditions: protein: recombinant; tags: N-terminal GST; dsDNA, one strand shown
Method in brief: as §1

ELK3 = target: T6, ELK3 (Homo sapiens, UniProt P41970 1-407); conditions: protein: recombinant; tags: N-terminal GST; dsDNA, one strand shown
T6 sequence: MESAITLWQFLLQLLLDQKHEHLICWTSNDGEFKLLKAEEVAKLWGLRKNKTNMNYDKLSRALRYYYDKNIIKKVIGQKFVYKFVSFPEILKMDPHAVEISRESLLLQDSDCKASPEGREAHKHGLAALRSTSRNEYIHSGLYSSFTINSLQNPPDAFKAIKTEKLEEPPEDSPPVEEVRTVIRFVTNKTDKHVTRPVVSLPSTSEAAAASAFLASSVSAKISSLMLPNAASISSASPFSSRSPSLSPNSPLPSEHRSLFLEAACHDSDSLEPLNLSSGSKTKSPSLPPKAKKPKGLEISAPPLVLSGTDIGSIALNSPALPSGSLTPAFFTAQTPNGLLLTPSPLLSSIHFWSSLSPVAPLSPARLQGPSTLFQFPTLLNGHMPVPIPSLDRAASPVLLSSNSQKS
Method in brief: as §1

FEV = target: T7, FEV (Homo sapiens, UniProt Q99581 1-238); conditions: protein: recombinant; tags: N-terminal GST; dsDNA, one strand shown
T7 sequence: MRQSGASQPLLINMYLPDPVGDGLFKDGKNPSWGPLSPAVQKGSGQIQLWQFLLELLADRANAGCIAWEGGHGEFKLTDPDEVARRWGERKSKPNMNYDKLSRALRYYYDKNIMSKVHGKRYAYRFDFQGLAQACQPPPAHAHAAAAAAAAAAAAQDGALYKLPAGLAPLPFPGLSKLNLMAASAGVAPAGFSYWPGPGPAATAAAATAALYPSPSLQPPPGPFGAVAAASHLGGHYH
Method in brief: as §1

ETV5 = ETV5 (Homo sapiens, UniProt P41161 1-510); conditions: protein: recombinant; tags: N-terminal GST; dsDNA, one strand shown
Method in brief: as §1

HSF1 = HSF1 (Homo sapiens, UniProt Q00613 1-529); conditions: protein: recombinant; tags: N-terminal GST; chain copies: 3; dsDNA, one strand shown
Method in brief: as §1

SPIC = target: T8, SPIC (Homo sapiens, UniProt Q8N5J4 1-248); conditions: protein: recombinant; tags: N-terminal GST; dsDNA, one strand shown
T8 sequence: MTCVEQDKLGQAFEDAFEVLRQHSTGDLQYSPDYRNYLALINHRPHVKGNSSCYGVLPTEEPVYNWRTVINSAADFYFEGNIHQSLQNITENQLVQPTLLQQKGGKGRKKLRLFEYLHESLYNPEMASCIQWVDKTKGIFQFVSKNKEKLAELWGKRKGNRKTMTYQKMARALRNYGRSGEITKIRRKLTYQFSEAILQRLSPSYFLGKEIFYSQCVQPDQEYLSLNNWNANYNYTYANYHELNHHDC
Method in brief: as §1

ELF4 = ELF4 (Homo sapiens, UniProt Q99607 1-663); conditions: protein: recombinant; tags: N-terminal GST; dsDNA, one strand shown
Method in brief: as §1

ELK4 = target: T9, ELK4 (Homo sapiens, UniProt P28324-2 1-405); conditions: protein: recombinant; tags: N-terminal GST; dsDNA, one strand shown
T9 sequence: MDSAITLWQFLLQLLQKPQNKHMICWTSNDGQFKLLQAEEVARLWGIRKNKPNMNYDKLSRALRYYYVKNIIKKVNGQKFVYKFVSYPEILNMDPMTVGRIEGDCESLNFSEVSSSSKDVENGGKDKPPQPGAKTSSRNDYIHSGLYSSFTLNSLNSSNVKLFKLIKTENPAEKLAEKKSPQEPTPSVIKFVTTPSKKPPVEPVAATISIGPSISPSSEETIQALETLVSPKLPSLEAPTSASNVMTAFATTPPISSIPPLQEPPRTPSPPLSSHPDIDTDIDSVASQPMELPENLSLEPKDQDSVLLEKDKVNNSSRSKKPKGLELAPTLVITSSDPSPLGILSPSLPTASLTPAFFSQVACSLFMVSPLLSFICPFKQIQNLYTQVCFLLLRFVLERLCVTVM
Method in brief: as §1

ETV2 = target: T10, ETV2 (Homo sapiens, UniProt O00321 1-342); conditions: protein: recombinant; tags: N-terminal GST; dsDNA, one strand shown
T10 sequence: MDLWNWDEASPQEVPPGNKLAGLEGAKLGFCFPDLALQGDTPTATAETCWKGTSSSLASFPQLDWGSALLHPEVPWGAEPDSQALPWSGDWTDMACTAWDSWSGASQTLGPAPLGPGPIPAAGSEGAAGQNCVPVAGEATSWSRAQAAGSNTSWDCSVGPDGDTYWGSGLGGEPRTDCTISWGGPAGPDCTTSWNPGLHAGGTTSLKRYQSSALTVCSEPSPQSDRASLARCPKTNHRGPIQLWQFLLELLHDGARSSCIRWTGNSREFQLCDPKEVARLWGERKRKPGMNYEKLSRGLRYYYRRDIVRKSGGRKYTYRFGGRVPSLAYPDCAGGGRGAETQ
Method in brief: as §1

ELF3 = target: T11, ELF3 (Homo sapiens, UniProt P78545 1-371); conditions: protein: recombinant; tags: N-terminal GST; dsDNA, one strand shown
T11 sequence: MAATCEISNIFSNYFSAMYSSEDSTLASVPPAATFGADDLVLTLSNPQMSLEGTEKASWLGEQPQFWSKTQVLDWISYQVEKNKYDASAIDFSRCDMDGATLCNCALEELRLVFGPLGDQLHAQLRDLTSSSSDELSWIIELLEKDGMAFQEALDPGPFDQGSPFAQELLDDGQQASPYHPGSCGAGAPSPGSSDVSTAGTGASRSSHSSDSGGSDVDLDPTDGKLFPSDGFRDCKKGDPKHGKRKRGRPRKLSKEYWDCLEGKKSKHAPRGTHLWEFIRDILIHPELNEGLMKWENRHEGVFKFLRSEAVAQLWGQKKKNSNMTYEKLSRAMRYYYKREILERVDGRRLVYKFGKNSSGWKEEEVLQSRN
Method in brief: as §1

CRX = CRX (Homo sapiens, UniProt O43186 1-299); conditions: protein: recombinant; tags: N-terminal GST; dsDNA, one strand shown
Method in brief: as §1

ETV1 = ETV1 (Homo sapiens, UniProt P50549 1-477); conditions: protein: recombinant; tags: N-terminal GST; dsDNA, one strand shown
Method in brief: as §1

Sequence of ETV1 (P50549 whole entry): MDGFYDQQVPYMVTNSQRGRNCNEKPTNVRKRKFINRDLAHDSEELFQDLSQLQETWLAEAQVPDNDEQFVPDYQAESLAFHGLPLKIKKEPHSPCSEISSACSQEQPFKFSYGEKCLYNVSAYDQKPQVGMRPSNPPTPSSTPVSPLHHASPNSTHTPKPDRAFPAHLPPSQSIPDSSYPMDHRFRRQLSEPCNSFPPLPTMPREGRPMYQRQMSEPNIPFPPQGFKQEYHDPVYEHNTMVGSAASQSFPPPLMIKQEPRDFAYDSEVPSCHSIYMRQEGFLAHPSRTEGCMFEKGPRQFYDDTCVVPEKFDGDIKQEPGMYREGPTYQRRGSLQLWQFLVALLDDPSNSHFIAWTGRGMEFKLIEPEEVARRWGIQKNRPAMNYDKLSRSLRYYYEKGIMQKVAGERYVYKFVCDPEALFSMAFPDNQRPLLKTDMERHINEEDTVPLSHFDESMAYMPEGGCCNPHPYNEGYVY
Sequence of ELF4 (Q99607 whole entry): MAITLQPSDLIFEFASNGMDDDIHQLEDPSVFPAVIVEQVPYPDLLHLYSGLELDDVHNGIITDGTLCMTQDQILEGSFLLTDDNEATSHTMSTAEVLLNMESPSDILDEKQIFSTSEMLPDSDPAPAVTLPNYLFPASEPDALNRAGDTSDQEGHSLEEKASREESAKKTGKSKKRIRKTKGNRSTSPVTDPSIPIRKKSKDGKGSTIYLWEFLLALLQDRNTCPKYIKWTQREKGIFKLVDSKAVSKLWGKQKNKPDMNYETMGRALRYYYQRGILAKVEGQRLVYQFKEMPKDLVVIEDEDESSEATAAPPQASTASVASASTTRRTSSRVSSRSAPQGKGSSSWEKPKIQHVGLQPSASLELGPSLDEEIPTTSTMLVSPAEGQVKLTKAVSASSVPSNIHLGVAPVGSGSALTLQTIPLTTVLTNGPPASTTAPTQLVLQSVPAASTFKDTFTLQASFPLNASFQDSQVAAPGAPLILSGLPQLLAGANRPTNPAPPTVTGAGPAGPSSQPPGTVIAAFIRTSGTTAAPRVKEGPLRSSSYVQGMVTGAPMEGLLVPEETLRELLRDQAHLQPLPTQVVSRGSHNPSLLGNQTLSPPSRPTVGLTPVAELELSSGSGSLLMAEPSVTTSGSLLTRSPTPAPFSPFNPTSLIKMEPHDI
Sequence of CRX (O43186 whole entry): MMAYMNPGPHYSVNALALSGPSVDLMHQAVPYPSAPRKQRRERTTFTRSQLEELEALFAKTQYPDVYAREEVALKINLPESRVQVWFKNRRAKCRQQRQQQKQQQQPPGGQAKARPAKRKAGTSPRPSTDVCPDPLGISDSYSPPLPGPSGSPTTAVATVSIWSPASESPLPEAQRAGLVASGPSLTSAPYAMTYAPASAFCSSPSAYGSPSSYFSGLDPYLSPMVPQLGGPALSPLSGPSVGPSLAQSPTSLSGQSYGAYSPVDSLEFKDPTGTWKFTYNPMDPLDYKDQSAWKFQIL
Sequence of HSF1 (Q00613 whole entry): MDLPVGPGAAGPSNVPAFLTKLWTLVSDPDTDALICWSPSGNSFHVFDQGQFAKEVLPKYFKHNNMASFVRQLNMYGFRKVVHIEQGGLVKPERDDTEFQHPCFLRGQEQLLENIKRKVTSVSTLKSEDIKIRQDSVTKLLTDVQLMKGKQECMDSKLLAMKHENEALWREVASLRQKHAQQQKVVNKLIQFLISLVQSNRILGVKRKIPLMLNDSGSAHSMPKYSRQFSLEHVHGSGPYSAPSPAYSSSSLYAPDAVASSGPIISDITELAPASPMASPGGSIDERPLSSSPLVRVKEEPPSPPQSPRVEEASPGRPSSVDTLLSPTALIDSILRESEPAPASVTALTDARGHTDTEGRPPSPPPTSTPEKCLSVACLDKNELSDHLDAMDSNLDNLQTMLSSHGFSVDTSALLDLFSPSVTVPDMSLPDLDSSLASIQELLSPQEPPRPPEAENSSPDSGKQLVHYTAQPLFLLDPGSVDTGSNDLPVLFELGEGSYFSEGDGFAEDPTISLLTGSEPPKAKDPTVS
Sequence of SPIB (Q01892 whole entry): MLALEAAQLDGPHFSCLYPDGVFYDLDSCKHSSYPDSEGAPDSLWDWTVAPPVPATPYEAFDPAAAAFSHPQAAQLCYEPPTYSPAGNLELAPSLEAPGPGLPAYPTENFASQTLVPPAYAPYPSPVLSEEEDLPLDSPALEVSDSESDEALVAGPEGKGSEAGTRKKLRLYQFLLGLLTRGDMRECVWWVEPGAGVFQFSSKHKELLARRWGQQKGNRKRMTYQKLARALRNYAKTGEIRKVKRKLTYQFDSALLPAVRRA
Sequence of ELF1 (P32519 whole entry): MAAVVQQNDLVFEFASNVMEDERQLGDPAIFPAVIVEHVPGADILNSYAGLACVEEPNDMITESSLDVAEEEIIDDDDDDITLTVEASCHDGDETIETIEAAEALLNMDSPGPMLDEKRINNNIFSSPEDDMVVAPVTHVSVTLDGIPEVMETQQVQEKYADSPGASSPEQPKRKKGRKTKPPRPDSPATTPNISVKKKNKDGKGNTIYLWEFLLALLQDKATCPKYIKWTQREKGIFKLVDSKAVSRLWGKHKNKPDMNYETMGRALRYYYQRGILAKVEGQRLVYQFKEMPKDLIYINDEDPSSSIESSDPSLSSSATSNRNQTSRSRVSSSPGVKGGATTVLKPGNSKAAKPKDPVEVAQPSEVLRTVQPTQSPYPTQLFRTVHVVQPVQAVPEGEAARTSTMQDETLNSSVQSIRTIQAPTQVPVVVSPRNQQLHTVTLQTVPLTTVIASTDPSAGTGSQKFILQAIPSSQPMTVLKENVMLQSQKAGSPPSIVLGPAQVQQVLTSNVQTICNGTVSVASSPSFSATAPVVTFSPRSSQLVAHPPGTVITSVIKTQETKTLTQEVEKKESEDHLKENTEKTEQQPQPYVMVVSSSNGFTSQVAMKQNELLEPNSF
Sequence of ETV5 (P41161 whole entry): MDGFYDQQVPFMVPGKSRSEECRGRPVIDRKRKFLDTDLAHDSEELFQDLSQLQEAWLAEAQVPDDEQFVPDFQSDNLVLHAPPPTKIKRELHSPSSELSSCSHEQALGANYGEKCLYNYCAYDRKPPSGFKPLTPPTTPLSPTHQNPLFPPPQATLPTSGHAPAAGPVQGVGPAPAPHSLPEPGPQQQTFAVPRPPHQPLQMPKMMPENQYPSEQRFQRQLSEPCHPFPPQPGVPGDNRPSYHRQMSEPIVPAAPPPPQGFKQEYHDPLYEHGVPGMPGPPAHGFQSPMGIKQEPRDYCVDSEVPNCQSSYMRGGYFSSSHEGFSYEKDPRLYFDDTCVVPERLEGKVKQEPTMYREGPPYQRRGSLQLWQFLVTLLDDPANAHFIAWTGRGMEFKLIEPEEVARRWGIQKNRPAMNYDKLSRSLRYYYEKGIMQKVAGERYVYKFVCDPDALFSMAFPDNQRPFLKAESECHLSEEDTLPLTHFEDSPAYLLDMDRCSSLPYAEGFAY

Sequence: CTAATT
- binding signal (FLI1): 1.35 fold enrichment (6-mer frequency, TF over GST control)
- binding signal (ELK1): 1.2 fold enrichment (6-mer frequency, TF over GST control)
- binding signal (GABPA): 1.33 fold enrichment (6-mer frequency, TF over GST control)
- binding signal (ERG): 1.36 fold enrichment (6-mer frequency, TF over GST control)
- binding signal (ELF1): 1.43 fold enrichment (6-mer frequency, TF over GST control)
- binding signal (EHF): 1.33 fold enrichment (6-mer frequency, TF over GST control)
- binding signal (SPI1): 1.3 fold enrichment (6-mer frequency, TF over GST control)
- binding signal (SPIB): 1.37 fold enrichment (6-mer frequency, TF over GST control)
- binding signal (ELK3): 1.4 fold enrichment (6-mer frequency, TF over GST control)
- binding signal (FEV): 1.35 fold enrichment (6-mer frequency, TF over GST control)
- binding signal (ETV5): 1.28 fold enrichment (6-mer frequency, TF over GST control)
- binding signal (HSF1): 1.47 fold enrichment (6-mer frequency, TF over GST control)
- binding signal (SPIC): 1.46 fold enrichment (6-mer frequency, TF over GST control)
- binding signal (ELF4): 1.38 fold enrichment (6-mer frequency, TF over GST control)
- binding signal (ELK4): 1.27 fold enrichment (6-mer frequency, TF over GST control)
- binding signal (ETV2): 1.57 fold enrichment (6-mer frequency, TF over GST control)
- binding signal (ELF3): 1.48 fold enrichment (6-mer frequency, TF over GST control)
- binding signal (CRX): 2.09 fold enrichment (6-mer frequency, TF over GST control)
- binding signal (ETV1): 1.26 fold enrichment (6-mer frequency, TF over GST control)
